PAFAH1B2 inh – blocks human PAF acetylhydrolase 1b catalytic subunit 2 | recombinant PAFAH1B2, FP-rhodamine activity probe, fluorescence polarization | inhibition, % at 3.39 µM | 1.2% of 340,000 active;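 active means inhibition above the mean of all tested compounds plus 3 SD, cut at about 24% in these data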
PAFAH2 inh – inhibitors of human PAFAH2; Q99487; 0.99% of 340,000 active; recombinant PAFAH2, FP-rhodamine activity probe, fluorescence polarization; inhibition, % at 3.39 µM;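 active means inhibition above the mean over all tested compounds plus 3 SD, cut at about 30% in these data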;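 further: inhibitors block probe labeling of enzyme so polarization drops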
TCR-CD3 inh – human TCR-CD3 binding inhibition | TAMRA-labeled TCR probe fluorescence, biochemical | inhibition, % at 9.4 µM | 0.37% of 360,000 active | AID 651800; in the data active means inhibition above about 19%;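 further: recombinant mutant TCR 2C K166C tagged with TAMRA read by polarization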
pPAFAH FP inh – inhibitors of human plasma PAF acetylhydrolase (pPAFAH); Q13093; recombinant pPAFAH, FP-rhodamine probe fluorescence polarization; inhibition, % at 3.39 µM; 1.5% of 330,000 active;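 active means inhibition above the mean inhibition across the screen plus 3 SD, cut at about 25% in these data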;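 further: inhibitors block binding of the rhodamine activity-based probe so polarization drops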
Target sequence (Q13093 whole entry, looked up): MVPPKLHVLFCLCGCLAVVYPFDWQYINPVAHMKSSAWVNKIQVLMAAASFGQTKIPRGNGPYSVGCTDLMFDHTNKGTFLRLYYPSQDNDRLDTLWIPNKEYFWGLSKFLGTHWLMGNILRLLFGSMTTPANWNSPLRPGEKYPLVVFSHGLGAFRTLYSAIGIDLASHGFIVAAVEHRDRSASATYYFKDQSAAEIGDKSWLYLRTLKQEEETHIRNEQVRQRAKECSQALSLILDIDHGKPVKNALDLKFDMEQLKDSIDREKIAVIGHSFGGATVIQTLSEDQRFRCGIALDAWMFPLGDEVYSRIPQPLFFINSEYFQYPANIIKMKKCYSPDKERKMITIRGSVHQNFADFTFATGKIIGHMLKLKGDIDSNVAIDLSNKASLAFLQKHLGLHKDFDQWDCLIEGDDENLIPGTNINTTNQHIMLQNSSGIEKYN
PAFAH1B3 inh – inhibitors of human PAFAH1B3; Q15102; recombinant PAFAH1B3, FP-rhodamine probe, fluorescence polarization; inhibition, % at 3.39 µM; 0.28% of 340,000 active;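 active means inhibition above the screen-wide average of all tested compounds plus 3 SD, cut at about 25% in these data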
Hits are given with their value; . = inactive; / = no result given; ! = not active in a repeat. This is a sample that favours compounds with a hit; in the whole collection about 2.7% have one here.

SMILES	PAFAH1B2 inh	PAFAH2 inh	TCR-CD3 inh	pPAFAH FP inh	PAFAH1B3 inh
CC1CC(=O)Nc2cc([N+](=O)[O-])ccc2N1 (stereo not given)	.	.	.	.	.
O=C(Nc1ccccc1C(F)(F)F)c1cc(S(=O)(=O)N2CCC3(CC2)OCCO3)ccc1F	24	.	.	.	.
CC12CC3CC(C)(C1)CC(C(=O)NC1=NCCS1)(C3)C2	28	.	.	.	.
Cc1nc2nc[nH]n2c(=O)c1NC(=O)CC12CC3CC(CC(C3)C1)C2	25	36!	.	.	.
CCCCCCc1cc2cc(S(=O)(=O)c3ccc(F)c(Cl)c3)c(=O)oc2cc1O	.	.	.	33.0	.
O=S1(=O)CC(N2CCN(CC3CC3)CC2)CN1C1CCCCC1 (stereo not given)	/	/	.	/	/
O=C(C(=O)N1CCC(CNS(=O)(=O)Cc2ccccc2)CC1)c1cccs1	/	/	.	/	/
O=S(=O)(c1ccc(F)cc1)N1CCN=C1SCc1cccnc1	.	.	.	.	.
COc1ccccc1C(=O)NCC(=O)OCc1nnc(-c2ccccc2)o1	/	/	.	/	/
O=C(CC[C@H]1O[C@@H](n2ccc(=O)[nH]c2=O)[C@H](O)[C@@H]1O)N1CCN(Cc2cccc3ccccc23)CC1	/	/	.	/	/
O=C(O)c1ccn2c(C(=O)c3ccccc3)c(-c3ccccc3)cc2c1	38	.	.	.	.
O=C(NCCN1CCOCC1)c1cccc(S(=O)(=O)Nc2cc(Cl)ccc2Cl)c1	.	.	.	/	.
COc1ccc(C(=O)CC2(O)C(=O)N(CN3CCOCC3)c3ccc(Br)cc32)cc1 (stereo not given)	/	/	.	/	/
CCOC(=O)C1Nc2ccc(C)cc2C2C=CCC12 (stereo not given)	.	.	.	.	.
CC1CCCN(C(=O)COC(=O)Cc2c(F)cccc2Cl)C1 (stereo not given)	.	.	.	.	.
Cc1cc(N2CCN(C(=O)OC(C)(C)C)C[C@@H]2C)ccc1N1CCS(=O)(=O)CC1	/	/	.	/	/
CCC1Nc2ncnc(N3CCc4ccccc4C3)c2N(Cc2ccc(Cl)cc2)C1=O (stereo not given)	26	.	.	.	.
NS(=O)(=O)c1ccc(NC(=O)COC(=O)COc2ccc(Cl)cc2)cc1	.	.	.	.	.
COc1ccc(-n2ncc(S(=O)(=O)c3ccccc3)c2-c2ccc(Cl)cc2)cc1	.	.	.	.	.
Oc1ccccc1N=N/C(=N/Nc1ccccc1O)c1ccccc1	.	.	.	.	.
Cc1cc(Cl)ccc1OCCCC(=O)NNC(=O)c1ccccc1O	.	.	.	28.8	.
COc1ccc2c(c1OC)C(=O)OC2	.	.	.	.	.
C=CCN1C(=O)C(Cc2ccc(OC)cc2)S/C1=N/N=C/c1ccco1 (stereo not given)	.	.	.	28	.
COc1ccc(NC(=O)CC2C(=O)N(C)C(=S)N2CCc2ccccc2F)cc1 (stereo not given)	.	.	.	.	.
Cc1ccc(OCCNC(=O)CCc2nc3sc4c(c3c(=O)[nH]2)CCCC4)cc1	27	.	.	.	.
SMILES	PAFAH1B2 inh	PAFAH2 inh	TCR-CD3 inh	pPAFAH FP inh	PAFAH1B3 inh
CSC1=NSC2=NC(=O)/C(=C/c3coc4ccc(O)cc4c3=O)C(=N)N12	.	.	.	29	.
N#CC1(C#N)COC23CCCCC2C1(C#N)C(=N)O3 (stereo not given)	.	35	.	.	.
Nc1nc2c(ncn2[C@@H]2O[C@H](C(=O)NCCCc3ccccc3)[C@@H](O)[C@H]2O)c(=O)[nH]1	/	/	.	/	/
CC(C)C(=O)NC(c1ccc(Cl)cc1Cl)c1ccc2cccnc2c1O (stereo not given)	.	.	.	26	.
Cc1ccc(C(=O)NCC2(c3ccccc3)CCCC2)cc1	92	.	.	.	.
O=C(CSc1ccccc1)NCC1(N2CCCCC2)CCCCC1	.	.	.	34	.
Cc1[nH]nc2c1C(c1ccc(Br)cc1)N(c1ccccc1)C2=O (stereo not given)	/	/	.	/	/
CC1CCCC(NC(=O)COC(=O)CCC2CCCC2)C1C (stereo not given)	.	.	.	27.6	.
COc1cc(CCC(=O)Nc2c(C(=O)N3CCN(c4ccccc4)CC3)oc3ccccc23)on1	.	.	.	.	.
COCn1c(-c2ccc(OC)cc2)nc2ccccc21	.	.	.	.	.
COC(=O)C1=C(C)N(Cc2cccc(C(F)(F)F)c2)C(=NCc2ccc(OC)cc2)NC1c1ccccc1C(F)(F)F (stereo not given)	/	/	.	/	/
CCOc1ccc(NS(=O)(=O)c2ccc(-c3cnc(C4CC4)o3)cc2)cc1	.	.	.	31	.
Oc1ccc(/C=N/N(c2ccccc2)c2ccccc2)c(O)c1O	.	.	.	69.1	.
O=C(c1cccc(Br)c1)N1CCCc2ccccc21	.	.	.	.	.
CCCCC(=O)N(C)c1c(C)nc2ccc(C(=O)Nc3cccc(OC)c3)cn12	/	/	.	/	/
O=C(NN=C1CCCC1)c1cc(Cl)cc(Cl)c1O	.	.	.	33.6	.
COc1ccc(NS(=O)(=O)c2ccc(NS(=O)(=O)c3ccc(C)cc3)cc2)nn1	24	.	.	.	.
N#Cc1c(SCC(=O)Nc2ccc(Cl)cc2Cl)sc2c(O)cc(=O)[nH]c12	.	.	.	30.1	.
CC1CC(C)CN(CCCNC(=O)CCC(=O)N2CC(C)Oc3ccccc32)C1 (stereo not given)	.	.	.	.	.
Cc1cccc(OCC(=O)N2CCc3ccccc3C2)c1C	/	/	.	/	/
CC(C)(c1ccccc1)c1ccc(OCC2CO2)cc1 (stereo not given)	.	.	.	25.4	.
CC(=O)c1nn(-c2cccc(Br)c2)cc1C(=O)c1ccco1	.	.	.	25.2	.
O=C(/C=C/c1ccc([N+](=O)[O-])cc1)c1ccco1	.	.	.	.	.
Cc1ccc(Cn2ccsc2=NC(=O)CCl)cc1	.	.	.	.	.
OCc1nc2ccccc2n1CCCOc1ccc(Br)cc1	.	.	.	31	.
SMILES	PAFAH1B2 inh	PAFAH2 inh	TCR-CD3 inh	pPAFAH FP inh	PAFAH1B3 inh
N#CC1(NC(=O)COC(=O)c2cc(O)c3ccccc3c2O)CCCCC1	.	.	/	.	49.8
COc1ccc(NS(=O)(=O)c2cccc3ccccc23)cc1	.	.	.	.	.
C=CCN=C1NC(c2cccc(C(F)(F)F)c2)C(C(=O)OC)=C(C)N1Cc1ccccc1C(F)(F)F (stereo not given)	/	/	.	/	/
O=C1CC[C@@H](CN(Cc2ccccn2)Cc2nc(Cc3cccc(C(F)(F)F)c3)no2)N1	.	.	.	.	.
CCCCNc1c(-c2ccc(SC(C)CC)cc2)nc2cnccn12 (stereo not given)	.	.	/	33.7	26.5
Cn1ccnc1C(O)c1ccccc1 (stereo not given)	.	.	.	.	.
O=C1[C@H](Cc2ccccc2)NCC=CC[C@H](c2ccc(Cl)cc2)N1Cc1ccccc1	27	.	.	/	.
CCCCCCCCN1C(=O)[C@@H](CC(=O)N2CCC(c3ccccc3)CC2)C[C@@]2(C(=O)OC)C1=C[C@H](C1CCCC1)O[C@@H]2C	/	/	.	/	/
O=[N+]([O-])c1cccc(S(=O)(=O)NCCc2cccs2)c1	.	.	.	.	.
c1cncc(-c2nc(-c3ccc4c(c3)OCCO4)cs2)c1	.	.	.	.	.
